Test results from PubChem BioAssay (Tox21).
Where “and” joins values, the source holds several entries; their conditions need not be identical. Equal entries are not always repeated. Inconclusive results are not listed. Entries that show only a call come without a potency. Where a structure was tested more than once in an assay, its records may differ in their call. Calls of active or inactive are those of the source. Unless noted, calls follow the shape of the dose curve; as a rule, active = well fitted curve in the direction sought with a large enough effect in the repeat runs; inconclusive = weak or mixed curves; inactive = no such curve, though single readings can be large; an effect the other way counts as inactive or inconclusive.

Assays:
[1] = qHTS assay to identify small molecule agonists of the estrogen receptor alpha (ER-alpha) signaling pathway in the presence of an antagonist - cell viability counter screen (AID 1259386);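 also: series mostly up to about 92 µM; cells exposed to compounds for 22 h at 37 °C before the viability read; nearly all actives have a fitted effect of over 30% in size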
Procedure, shortened: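 VM7Luc4E2 cells (endogenous full-length ER-alpha, 4×ERE-luciferase) were held 5 days in phenol red-free medium with 10% charcoal-stripped FBS, plated, then given 10.0nM ICI-182,780 and compounds at 15 concentrations for 22hr at 37C; viability read by CellTiter-Fluor fluorescence.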

[2] = molecular target: Progesterone receptor (Homo sapiens) (UniProt P06401); assay: qHTS assay to identify small molecule agonists of the progesterone receptor (PR) signaling pathway (AID 1346784; calls by dose curve; also: nearly all actives have a fitted effect of over 30% in size; also: potency is read from the fitted curve at half-maximal effect)
Progesterone receptor (Homo sapiens), sequence (P06401 whole entry, looked up): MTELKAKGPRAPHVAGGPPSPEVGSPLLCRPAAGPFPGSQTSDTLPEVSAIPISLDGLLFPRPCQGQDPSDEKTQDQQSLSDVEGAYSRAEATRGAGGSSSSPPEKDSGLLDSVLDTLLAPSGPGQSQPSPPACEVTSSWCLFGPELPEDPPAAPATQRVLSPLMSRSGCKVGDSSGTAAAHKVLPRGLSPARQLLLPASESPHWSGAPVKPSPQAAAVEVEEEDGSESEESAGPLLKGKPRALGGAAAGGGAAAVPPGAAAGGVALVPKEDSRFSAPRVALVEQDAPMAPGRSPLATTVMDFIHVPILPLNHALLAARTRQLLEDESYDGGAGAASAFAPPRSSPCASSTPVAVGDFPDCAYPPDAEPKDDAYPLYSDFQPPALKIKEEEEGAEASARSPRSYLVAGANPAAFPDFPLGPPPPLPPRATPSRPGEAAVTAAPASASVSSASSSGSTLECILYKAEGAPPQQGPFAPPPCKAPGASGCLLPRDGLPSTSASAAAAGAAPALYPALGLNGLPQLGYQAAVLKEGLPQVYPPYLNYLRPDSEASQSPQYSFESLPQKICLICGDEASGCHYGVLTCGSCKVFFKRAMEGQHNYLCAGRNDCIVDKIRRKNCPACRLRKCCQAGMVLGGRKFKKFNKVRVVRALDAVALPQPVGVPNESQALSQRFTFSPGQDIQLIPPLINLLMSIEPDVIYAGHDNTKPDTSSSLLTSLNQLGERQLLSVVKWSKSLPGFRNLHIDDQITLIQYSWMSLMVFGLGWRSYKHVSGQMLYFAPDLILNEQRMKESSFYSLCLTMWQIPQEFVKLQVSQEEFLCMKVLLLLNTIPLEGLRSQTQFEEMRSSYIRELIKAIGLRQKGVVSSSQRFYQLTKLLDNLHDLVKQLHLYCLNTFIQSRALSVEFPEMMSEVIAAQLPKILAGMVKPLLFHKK
Procedure, shortened: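 PR-UAS-bla HEK 293T cells (beta-lactamase reporter under UAS) in 2% charcoal-stripped FBS, dosed with 23 nL compound after 6 hr, incubated 16hr at 37C. LiveBLAzer B/G FRET substrate added, fluorescence read after 2 hours.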

[3] = qHTS assay to identify small molecule antagonists of the progesterone receptor (PR) signaling pathway - cell viability counter screen (AID 1346798); also: nearly all actives have a fitted effect of over 50% in size; also: potency is read from the fitted curve at half-maximal effect
Procedure, shortened: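 PR-UAS-bla HEK293T cells, 3,000/well in 2% charcoal-stripped FBS medium, dosed with compounds plus R5020 agonist and incubated 16 h at 37C. Viability then measured in the same wells by CellTiter-Glo luminescence after 30 min at RT.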

[4] = qHTS assay to identify small molecule agonists of the progesterone receptor (PR) signaling pathway - cell viability counter screen (AID 1346799; calls by dose curve; also: nearly all actives have a fitted effect of over 45% in size; also: potency is read from the fitted curve at half-maximal effect)
Procedure, shortened: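 Counter screen in the PR-UAS-bla HEK293T wells (2% charcoal-stripped FBS, 16 h compound exposure at 37 C) after the bla read. CellTiter-Glo added, 30 min at room temperature, luminescence read as cell viability.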

[5] = qHTS assay to identify small molecule antagonists of the TGF-beta/Smad signaling pathway - cell viability counter screen (AID 1346824); also: nearly all actives have a fitted effect of over 50% in size
Procedure, shortened: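 Cytotoxicity counter-screen run in the same wells as the beta-lactamase Smad reporter read: CellTiter-Glo luminescence after 30 min at room temperature. HEK 293T SBE-bla cells had 5 hr compound exposure at 37 C with TGF-beta1 (0.25 ng/mL stock).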

[6] = qHTS assay to identify small molecule agonists of the TGF-beta/Smad signaling pathway - cell viability counter screen (AID 1346829); also: top concentration of the series differs between compounds; nearly all actives have a fitted effect of over 45% in size
Procedure, shortened: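 In parallel with the Smad reporter read, viability of HEK 293T cells stably carrying SBE-bla is quantified by ATP luminescence following 5 hr compound treatment.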

[7] = qHTS assay to identify small molecule agonists of the TGF-beta/Smad signaling pathway (AID 1346859; active = well fitted activation curve with a large enough effect in the signal ratio in the repeat runs, not every such curve was filed as active; the % refers to the signal ratio; also: series mostly up to about 77 µM)
Procedure, shortened: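 SBE-bla HEK293T cells plated overnight, then compound exposure for 5 h at 37 C. Beta-lactamase reporter read with LiveBLAzer B/G FRET substrate after 2 h at room temperature, fluorescence at 405 nm excitation, 460/530 nm emission.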

[8] = molecular target: Thyrotropin-releasing hormone receptor (Homo sapiens) (UniProt P34981); assay: qHTS assay to identify small molecule antagonists of the thyrotropin-releasing hormone receptor (TRHR) signaling pathway (AID 1346877; active = well fitted inhibition curve with a large enough effect in the repeat runs, not every such curve was filed as active; also: series mostly up to about 51 µM)
Thyrotropin-releasing hormone receptor (Homo sapiens), sequence (P34981 whole entry, looked up): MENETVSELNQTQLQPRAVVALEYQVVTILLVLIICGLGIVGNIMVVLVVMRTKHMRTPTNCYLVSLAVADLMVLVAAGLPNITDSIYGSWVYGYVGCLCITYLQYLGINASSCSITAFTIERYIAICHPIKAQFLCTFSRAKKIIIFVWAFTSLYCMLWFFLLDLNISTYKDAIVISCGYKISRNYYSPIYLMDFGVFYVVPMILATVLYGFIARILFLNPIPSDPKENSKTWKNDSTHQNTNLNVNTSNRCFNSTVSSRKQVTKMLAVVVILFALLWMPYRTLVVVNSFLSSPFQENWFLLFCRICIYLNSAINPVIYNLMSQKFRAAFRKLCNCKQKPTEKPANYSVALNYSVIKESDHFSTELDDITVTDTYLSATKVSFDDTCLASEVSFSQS
Procedure, shortened: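 TRHR-expressing HEK293 cells were seeded, cultured 18 h at 37 °C, then loaded with calcium dye for 2 h. Compounds were pre-incubated 5 min at room temperature before 1 nM TRH (final) was added, and kinetic fluorescence was recorded for 3 min.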

[9] = molecular target: Thyrotropin-releasing hormone receptor (Homo sapiens) (UniProt P34981); assay: qHTS assay to identify small molecule agonists of the thyrotropin-releasing hormone receptor (TRHR) signaling pathway (AID 1346891; calls by dose curve; also: series mostly up to about 58 µM)
Procedure, shortened: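 HEK293 cells expressing TRHR plated 18 h at 37 C/5% CO2, calcium dye-loaded 2 h at 37 C, then compound added (agonist mode); kinetic calcium fluorescence read 3 min at 1 s intervals; 15 concentrations in triplicate.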

[10] = Human pregnane X receptor (PXR) small molecule agonists, qHTS cell viability counter screen (AID 1346977); also: nearly all actives have a fitted effect of over 50% in size
Procedure, shortened: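 PXR-Luc HepG2 cells (2,000/well, 5% charcoal-stripped FBS) preincubated 5 hr, then exposed to compounds 24 hr at 37 C. Viability read in the same wells by CellTiter-Fluor fluorescence, reagent added at 23 hr, 1 hr incubation.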

[11] = Caspase-3/7 induction in HepG2 cells by small molecules, qHTS assay (AID 1346978); also: nearly all actives have a fitted effect of over 15% in size
Procedure, shortened: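 Caspase-3/7 induction was measured by Caspase-Glo 3/7 luminescence (30 min, room temperature) after a 17 hr compound exposure of wild-type HepG2 cells seeded at 2,000 per well and pre-incubated 5 hr.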

[12] = Caspase-3/7 induction in CHO-K1 cells by small molecules, qHTS cell viability counter screen (AID 1346979); also: nearly all actives have a fitted effect of over 35% in size; also: potency is read from the fitted curve at half-maximal effect
Procedure, shortened: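 Wild-type CHO-K1 cells (1,500/well) treated with compound after 5 h plating; after 16 h at 37C, viability read as CellTiter-Fluor fluorescence following 1 h reagent incubation, in the same wells as the caspase read.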

[13] = Caspase-3/7 induction in CHO-K1 cells by small molecules, qHTS assay (AID 1346980); also: nearly all actives have a fitted effect of over 15% in size
Procedure, shortened: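 Luminescent Caspase-Glo 3/7 read (30min, room temperature) quantified apoptosis induction. Cells were wild-type CHO-K1, treated with compound for 17hr at 37 C and 5% CO2.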

[14] = Caspase-3/7 induction in HepG2 cells by small molecules, qHTS cell viability counter screen (AID 1346981); also: nearly all actives have a fitted effect of over 30% in size; also: potency is read from the fitted curve at half-maximal effect
Procedure, shortened: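 Wild-type HepG2 cells (2,000/well) were allowed to settle for 5 hr at 37 C, 5% CO2, then dosed with compounds in DMSO by pin transfer. After 16 hr at 37 C, CellTiter-Fluor was added and fluorescence read 1 hr later.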

[15] = molecular target: Nuclear receptor subfamily 1 group I member 2 (Homo sapiens) (UniProt O75469); assay: Human pregnane X receptor (PXR) small molecule agonists, qHTS assay (AID 1346982); also: nearly all actives have a fitted effect of over 35% in size; also: potency is read from the fitted curve at half-maximal effect
Nuclear receptor subfamily 1 group I member 2 (Homo sapiens), sequence (O75469 whole entry, looked up): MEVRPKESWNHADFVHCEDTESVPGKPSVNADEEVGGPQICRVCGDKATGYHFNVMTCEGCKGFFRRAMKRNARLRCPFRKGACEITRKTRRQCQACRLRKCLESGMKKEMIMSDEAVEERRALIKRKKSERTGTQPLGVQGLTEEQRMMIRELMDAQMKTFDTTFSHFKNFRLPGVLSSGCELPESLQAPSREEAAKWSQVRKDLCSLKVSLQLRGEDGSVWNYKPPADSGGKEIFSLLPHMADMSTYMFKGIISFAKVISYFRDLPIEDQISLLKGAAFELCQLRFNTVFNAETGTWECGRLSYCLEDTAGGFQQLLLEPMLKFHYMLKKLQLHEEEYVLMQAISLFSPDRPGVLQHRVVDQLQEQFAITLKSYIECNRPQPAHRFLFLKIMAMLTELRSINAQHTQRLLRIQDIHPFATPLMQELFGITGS
Procedure, shortened: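 PXR-Luc HepG2 cells (CYP3A4 promoter-driven luciferase) were seeded in medium with 5% charcoal-stripped FBS, left 5 hr at 37 C, then exposed to compounds in DMSO for 24 hr. Luminescence was read after ONE-Glo addition.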

[16] = molecular target: Acetylcholinesterase (Homo sapiens) (UniProt P22303); assay: Acetylcholinesterase (AChE) small molecule antagonists: colormetric cell-based qHTS assay (AID 1347395; calls by dose curve; also: nearly all actives have a fitted effect of over 30% in size; also: potency is read from the fitted curve at half-maximal effect)
Acetylcholinesterase (Homo sapiens), sequence (P22303 whole entry, looked up): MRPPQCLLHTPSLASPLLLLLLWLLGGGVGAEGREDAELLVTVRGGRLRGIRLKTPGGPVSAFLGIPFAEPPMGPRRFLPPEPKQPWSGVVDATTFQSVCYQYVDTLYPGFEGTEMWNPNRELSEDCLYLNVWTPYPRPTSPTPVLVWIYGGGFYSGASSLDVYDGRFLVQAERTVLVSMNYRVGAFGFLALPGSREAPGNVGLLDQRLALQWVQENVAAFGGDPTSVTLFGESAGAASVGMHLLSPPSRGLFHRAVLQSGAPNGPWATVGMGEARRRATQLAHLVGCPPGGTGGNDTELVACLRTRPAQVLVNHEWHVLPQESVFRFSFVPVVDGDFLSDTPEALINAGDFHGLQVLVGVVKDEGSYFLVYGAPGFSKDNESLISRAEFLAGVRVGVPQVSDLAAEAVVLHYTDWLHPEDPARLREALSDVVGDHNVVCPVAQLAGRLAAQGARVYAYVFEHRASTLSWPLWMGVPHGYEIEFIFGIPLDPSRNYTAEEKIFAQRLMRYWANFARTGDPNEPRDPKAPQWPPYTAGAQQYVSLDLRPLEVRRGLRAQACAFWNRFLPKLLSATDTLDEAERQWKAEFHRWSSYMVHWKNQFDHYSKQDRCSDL
Procedure, shortened: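 SH-SY5Y cells attached overnight, exposed to compound 30 min at 37 C, then given DTNB/acetylthiocholine; after 90 min at 37 C, colorimetric thiocholine read gives cellular AChE activity.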

[17] = molecular target: Progesterone receptor (Homo sapiens) (UniProt P06401); assay: qHTS assay to identify small molecule antagonists of the progesterone receptor (PR) signaling pathway (AID 1346795; active = well fitted inhibition curve with a large enough effect in the signal ratio in the repeat runs, not every such curve was filed as active; the % refers to the signal ratio)
Procedure, shortened: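 PR-UAS-bla HEK293T cells with beta-lactamase reporter under UAS control, in 2% charcoal-stripped FBS, treated with compounds plus 1 nM promegestone (R5020, final) for 16 hr at 37C. Read-out: FRET beta-lactamase substrate fluorescence after 2 hr at room temperature.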

| Compound | Potency [1] | Potency [2] | Potency [3] | Potency [4] | Potency [5] | Potency [6] | outcome [7] | Potency [8] | outcome [9] | Potency [10] | Potency [11] | Potency [12] | Potency [13] | Potency [14] | Potency [15] | Potency [16] | Potency [17] |
| --- | --- | --- | --- | --- | --- | --- | --- | --- | --- | --- | --- | --- | --- | --- | --- | --- | --- |
| Nc1ccccc1C(=O)OCCc1ccccc1 | inactive | inactive | inactive | inactive | inactive | inactive | inactive | inactive | inactive | inactive | inactive | inactive | inactive | inactive | 48.8 µM (active) and 30.6 µM (active) | inactive |  |
| CCCCCCCCP(=O)(O)O | inactive | inactive |  |  | inactive | inactive | inactive | inactive | inactive | inactive | inactive | inactive | inactive | inactive | inactive | inactive | inactive |
| CC(=O)OC(c1ccccc1)C(Cl)(Cl)Cl (stereo not given) | inactive | inactive | inactive | inactive | inactive |  | inactive |  |  | inactive | inactive | inactive | inactive |  | inactive | inactive |  |
| CC1(C)CC(=O)CC(C)(C)N1[O] | inactive | inactive | inactive | inactive | inactive |  | inactive | inactive | inactive | inactive | inactive | inactive | inactive | inactive | inactive | inactive |  |
| O=C(NC(=O)c1cc(F)c(F)cc1Cl)Nc1cc(F)ccc1N1CCC(C(=O)O)CC1 | inactive | inactive |  |  | inactive | inactive | inactive | inactive | inactive | inactive | inactive | inactive | inactive | inactive | inactive | inactive | inactive |
| CCCN(CCOc1c(Cl)cc(Cl)cc1Cl)C(=O)n1ccnc1 | inactive | inactive | 78.6 µM (active) |  | inactive | inactive | inactive |  |  |  | inactive | 62.4 µM (active) | inactive | 62.4 µM (active) | 7.86 µM (active) and 3.44 µM (active) | inactive |  |
| C=CCSSCC=C | inactive | inactive |  | inactive | inactive | inactive | inactive | inactive | inactive |  | inactive | inactive | inactive | inactive | inactive | inactive | inactive |
| O=S(=O)(c1ccccc1)c1ccccc1 | inactive | inactive |  | inactive | inactive | inactive | inactive | inactive | inactive | inactive | inactive | inactive | inactive |  | inactive | inactive |  |
| CC(C)c1ccc(OP(=O)(Oc2ccc(C(C)C)cc2)Oc2ccc(C(C)C)cc2)cc1 | inactive | inactive | 30.6 µM (active) | inactive and 30.6 µM (active) | inactive | inactive | inactive | inactive | inactive | inactive | inactive | inactive | inactive | inactive | 4.36 µM (active) and 5.45 µM (active) and 10.9 µM (active) | 35.8 µM (active) and 31.7 µM (active) |  |
| O=C(O)C(F)(F)C(F)(F)C(F)(F)C(F)(F)C(F)(F)C(F)(F)C(F)(F)C(F)(F)F | inactive | inactive | inactive |  | inactive | inactive | inactive | inactive | inactive | inactive | inactive | inactive | inactive | inactive | 21.7 µM (active) | inactive |  |
| CC(=O)NNc1ccccc1 | inactive | inactive | 30.4 µM (active) |  | inactive | inactive | inactive |  |  |  | inactive |  | inactive | inactive |  |  |  |
| C[C@]12CC[C@H]3[C@@H](CCC4=CC(=O)CC[C@@H]43)[C@@H]1CC[C@@H]2OC(=O)CCc1ccccc1 | inactive | 1.5 µM (active) | inactive |  | inactive | inactive | inactive |  |  | inactive | inactive | inactive | inactive | inactive | inactive |  |  |
| O=C([O-])c1ccccn1.O=C([O-])c1ccccn1.O=C([O-])c1ccccn1.[Cr+3] | inactive | inactive | inactive | inactive | inactive | inactive | inactive |  |  | inactive | inactive | inactive | inactive |  | inactive | inactive |  |
| c1ccc2c(c1)-c1cccc3cccc-2c13 | inactive | inactive | inactive | inactive | inactive | inactive | inactive |  |  | inactive | inactive | inactive | inactive | inactive |  |  |  |
| O=C=NC1CCCCC1 | inactive | inactive |  | inactive | inactive |  | inactive | inactive | inactive | inactive | inactive | inactive | inactive | inactive | 9.71 µM (active) | inactive | inactive |
| O=S(=O)(Cl)Cl | inactive | inactive | inactive |  | inactive | inactive | inactive | inactive | inactive |  | inactive | inactive | inactive | inactive | inactive | inactive |  |
| CCOP(=S)(S)OCC | inactive | inactive | inactive | inactive | inactive | inactive | inactive | inactive | inactive | inactive | inactive | inactive | inactive | inactive |  | 16.7 µM (active) |  |
